The text below walks through data of PMC11062922 (Nature Chemical Biology, 2023).

Like-named read-outs stand apart in the source and are kept apart here.

Common to all, as to design: species or system human, MV4-11 + K-562 + COLO205 + SK-N-BE2 + OVCAR-8
One assay deals with AURKA. The note with it: read-out: apparent Kd; compound concentrations: 100 nM and 1000 nM (sheet 'Samples'), CATDS: 7.2357375689978506E-2; n = 1.
The next assay concerns AURKB. The note with it: read-out: apparent Kd; compound concentrations: 100 nM and 1000 nM (sheet 'Samples'), CATDS: 8.33802174361232E-2; n = 1.
The subject of the next assay is BTK. The settings on record: read-out: apparent Kd; compound concentrations: 100 nM and 1000 nM (sheet 'Samples'), CATDS: 2.7906188232160099E-2; n = 1.
For another assay, the system named is CDK6. The note with it: read-out: apparent Kd, compound concentrations: 100 nM and 1000 nM (sheet 'Samples'), n = 1.
A further assay relates to DDR1. The settings on record: read-out: apparent Kd; compound concentrations: 100 nM and 1000 nM (sheet 'Samples'), CATDS: 3.3765649508464002E-2; n = 1.
The next assay deals with DDR2. The note with it: read-out: apparent Kd; compound concentrations: 100 nM and 1000 nM (sheet 'Samples'), CATDS: 2.4811754642975199E-2; n = 1.
Another assay deals with EPHA1. The note with it: read-out: apparent Kd; compound concentrations: 100 nM and 1000 nM (sheet 'Samples'), CATDS: 5.8966427250755599E-2; n = 1.
In another assay the test system is EPHA2. The settings on record: read-out: apparent Kd; compound concentrations: 100 nM and 1000 nM (sheet 'Samples'), CATDS: 2.87381973097037E-2; n = 1.
Another assay concerns EPHA5. The note with it: read-out: apparent Kd; compound concentrations: 100 nM and 1000 nM (sheet 'Samples'), CATDS: 2.6468271871748401E-2; n = 1.
A further assay has as its system EPHA7. The note with it: read-out: apparent Kd; compound concentrations: 100 nM and 1000 nM (sheet 'Samples'), CATDS: 2.4521911619802599E-2; n = 1.
The test system of another assay is EPHB1. The settings on record: read-out: apparent Kd; compound concentrations: 100 nM and 1000 nM (sheet 'Samples'), CATDS: 4.12835328689228E-2; n = 1.
The subject of the next assay is EPHB3. The note with it: read-out: apparent Kd; compound concentrations: 100 nM and 1000 nM (sheet 'Samples'), CATDS: 2.2990547954998001E-2; n = 1.
The next assay concerns EPHB4. The settings on record: read-out: apparent Kd; compound concentrations: 100 nM and 1000 nM (sheet 'Samples'), CATDS: 2.6241533264211699E-2; n = 1.
The subject of another assay is EPHB6. The settings on record: read-out: apparent Kd; compound concentrations: 100 nM and 1000 nM (sheet 'Samples'), CATDS: 2.2781408813982901E-2; n = 1.
In another assay the test system is FGFR1. The note with it: read-out: apparent Kd; compound concentrations: 100 nM and 1000 nM (sheet 'Samples'), CATDS: 3.1616918928168397E-2; n = 1.
Another assay has as its system FLT4. The settings on record: read-out: apparent Kd; compound concentrations: 100 nM and 1000 nM (sheet 'Samples'), CATDS: 7.7146870041813295E-2; n = 1.
A further assay has as its system GSK3A. The settings on record: read-out: apparent Kd; compound concentrations: 100 nM and 1000 nM (sheet 'Samples'), CATDS: 2.5407151234935001E-2; n = 1.
Another assay relates to GSK3B. The settings on record: read-out: apparent Kd; compound concentrations: 100 nM and 1000 nM (sheet 'Samples'), CATDS: 2.45501369034281E-2; n = 1.
The test system of another assay is IRAK1. The settings on record: read-out: apparent Kd; compound concentrations: 100 nM and 1000 nM (sheet 'Samples'), CATDS: 2.4333511791148201E-2; n = 1.
The test system of another assay is MAP3K5. The settings on record: read-out: apparent Kd; compound concentrations: 100 nM and 1000 nM (sheet 'Samples'), CATDS: 2.5132787541446201E-2; n = 1.
In the next assay the test system is MAP3K6. The settings on record: read-out: apparent Kd; compound concentrations: 100 nM and 1000 nM (sheet 'Samples'), CATDS: 2.24428147169137E-2; n = 1.
The subject of the next assay is PAK4. The settings on record: read-out: apparent Kd; compound concentrations: 100 nM and 1000 nM (sheet 'Samples'), CATDS: 2.7893369435470699E-2; n = 1.
A further assay deals with PDGFRB. The settings on record: read-out: apparent Kd; compound concentrations: 100 nM and 1000 nM (sheet 'Samples'), CATDS: 2.3035756841704998E-2; n = 1.
The next assay deals with PLK4. The note with it: read-out: apparent Kd; compound concentrations: 100 nM and 1000 nM (sheet 'Samples'), CATDS: 9.4443768096787298E-2; n = 1.
The test system of the next assay is PTK2. The note with it: read-out: apparent Kd; compound concentrations: 100 nM and 1000 nM (sheet 'Samples'), CATDS: 0.104516847999243; n = 1.
Another assay concerns RET. The settings on record: read-out: apparent Kd; compound concentrations: 100 nM and 1000 nM (sheet 'Samples'), CATDS: 0.104878429822753; n = 1.
Another assay has as its system SLK. The note with it: read-out: apparent Kd; compound concentrations: 100 nM and 1000 nM (sheet 'Samples'), CATDS: 2.57372154872102E-2; n = 1.
A further assay concerns STK10. The settings on record: read-out: apparent Kd; compound concentrations: 100 nM and 1000 nM (sheet 'Samples'), CATDS: 4.1679333810588297E-2; n = 1.
The subject of another assay is TEC. The note with it: read-out: apparent Kd; compound concentrations: 100 nM and 1000 nM (sheet 'Samples'), CATDS: 3.46380925591862E-2; n = 1.
A further assay relates to TGFBR1. The note with it: read-out: apparent Kd; compound concentrations: 100 nM and 1000 nM (sheet 'Samples'), CATDS: 3.4751131583425202E-2; n = 1.
Another assay concerns TNK1. The settings on record: read-out: apparent Kd; compound concentrations: 100 nM and 1000 nM (sheet 'Samples'), CATDS: 3.18258683294073E-2; n = 1.
The subject of the next assay is AKT2. The note with it: read-out: apparent Kd; compound concentrations: 100 nM and 1000 nM (sheet 'Samples'), CATDS: 0.30677432174967101; n = 1.
A further assay deals with MAPKAPK2. The settings on record: read-out: apparent Kd; compound concentrations: 100 nM and 1000 nM (sheet 'Samples'), CATDS: 0.38970586087063103; n = 1.

Consider `CC(=O)Nc1ccc2c(c1)C(c1ccccc1Cl)=Nc1c(n[nH]c1C)N2` [RO0281752-000], for which the potency estimated from few doses is 151 nM with AURKA; 121 nM with AURKB; 1080 nM in the assay with BTK; 1320 nM with CDK6 (CATDS: 2.6039683989772199E-2); 658 nM in the assay with DDR1; 1540 nM in the assay on DDR2. For the same compound, the potency estimated from few doses in the assay with EPHA1 was 213 nM; with EPHA2, 992 nM; with EPHA5 it was 1260 nM; in the assay with EPHA7, 1600 nM; with EPHB1 it was 421 nM; with EPHB3, 2020 nM. Moreover, the potency estimated from few doses in the assay on EPHB4 is 1290 nM; with EPHB6, 2090 nM; in the assay on FGFR1, 772 nM; with FLT4, 136 nM; in the assay on GSK3A it was 1430 nM; in the assay on GSK3B, 1600 nM. The potency estimated from few doses with IRAK1 was 1650 nM; in the assay on MAP3K5, 1480 nM; with MAP3K6, 2220 nM; in the assay on PAK4 it was 1080 nM; with PDGFRB, 2000 nM; with PLK4, 100 nM. Further, the potency estimated from few doses is 86.4 nM in the assay with PTK2; 86 nM with RET; 1370 nM with SLK; 413 nM in the assay with STK10; 620 nM in the assay with TEC; 615 nM with TGFBR1. Moreover, the potency estimated from few doses in the assay on TNK1 is 760 nM.

`N#Cc1c(NC(=O)c2ccccc2F)sc2c1CCCC2` [GW572738X]: the potency estimated from few doses was 2340 nM in the assay on AKT2, 2200 nM with CDK6 (CATDS: 0.31503634964043797) and 1460 nM in the assay on MAPKAPK2.
